Results taken from PubChem BioAssay AID1672 (Johns Hopkins Ion Channel Center, 2009).
In all, about 310,000 compounds went through this assay and about 2,600 (0.84%) were called active. Many of the other results were omitted from the sample, so actives are more common in it than they were. Unmarked numbers belong to inactive results.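 How the source made its calls: active means fluorescence ratio B-score at or below minus 3 SD of library scores, with starting-brightness B-score within 2 SD (cut at about -4.2 in these data); inactive means the rest.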

Target: Inward rectifier potassium channel 2 (Mus musculus) (UniProt P35561)
Sequence (P35561 whole entry, looked up): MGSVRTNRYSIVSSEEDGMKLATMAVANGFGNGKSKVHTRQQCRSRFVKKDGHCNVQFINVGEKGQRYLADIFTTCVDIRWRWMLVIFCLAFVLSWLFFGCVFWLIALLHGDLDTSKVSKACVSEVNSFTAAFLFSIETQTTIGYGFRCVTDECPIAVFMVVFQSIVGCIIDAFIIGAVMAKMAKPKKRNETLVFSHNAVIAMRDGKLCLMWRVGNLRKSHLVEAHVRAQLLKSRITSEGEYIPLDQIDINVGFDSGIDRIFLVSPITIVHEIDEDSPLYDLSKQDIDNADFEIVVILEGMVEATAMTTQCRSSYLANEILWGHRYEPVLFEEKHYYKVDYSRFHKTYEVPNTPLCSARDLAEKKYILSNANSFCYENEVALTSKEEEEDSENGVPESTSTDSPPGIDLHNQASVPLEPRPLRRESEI
Assay: inhibitors of mouse Kir2.1 inward-rectifier potassium channel (AID 1672);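 further: channel flux triggered by added potassium and thallium sulfate stimulus; B-score of peak minus minimum fluorescence over baseline after thallium stimulus; more negative B-score means stronger Kir2.1 block with less thallium influx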
Settings: HEK293-Kir2.1, FluxOR thallium flux fluorescence; at 10 µM; active compounds read low

SMILES	B-score
CC(C)NC(=S)N1CCN(C(c2ccccc2)c2ccccc2)CC1	0.81
CC(C)CN(C(=O)Cn1c(=O)cnc2ccccc21)C1CCS(=O)(=O)C1 (centres undefined)	-2.2
COc1ccccc1N1CCN(c2nc(C)cc(=O)[nH]2)CC1	0.62
CN(C)CC(O)COc1ccc(C(C)(C)c2ccc(OCC(O)CN(C)C)cc2)cc1 (centres undefined)	-2.29
CCCCOc1ccc(CSC(=N)N)cc1[N+](=O)[O-]	-5.22 (active)
CCOc1ccc(/C=C/C(=O)N(CC)CC(=O)NCc2cccs2)cc1OC	0.23
CCn1c2ccccc2c2cc(NC(=O)CNC)ccc21	-5.93 (active)
CCCOc1ccc(Cn2ccnc2)cc1[N+](=O)[O-]	-0.79
CC1(C)C=Cc2c(ccc3c2OC[C@@H](c2ccc(O)cc2O)C3)O1	0.26
Cc1ccc2nc3n(c(=O)c2c1)CCC3	-2.3
Cc1onc(-c2ccccc2Cl)c1C(=O)OCc1nnc(-c2ccccc2)o1	0.59
Cc1ccn2c(=O)nc(SCC(=O)NCc3ccc(F)cc3)nc2c1	-1.27
Cc1ccc(N2CC(C(=O)N3CCC4(CC3)CC(=O)c3ccccc3O4)CC2=O)cc1C (centres undefined)	0.05
CCc1ccc(-c2nn(-c3ccccc3)cc2CSC(=N)N)cc1	-10.6 (active)
CN(CC(=O)NCc1cccnc1)S(=O)(=O)c1cc(Cl)ccc1Cl	0.05
Cc1cc(C)nc(SCc2nnc(SCC(=O)OC3CCCCC3)o2)n1	-6.39 (active)
CN(c1ccccc1)S(=O)(=O)c1ccc(NC(=O)COc2ccccc2)cc1	-1
COc1ccc(F)c(-c2nc(CN3CCC(c4ccccc4)CC3)c(C)o2)c1	-6.63 (active)
CCCCn1c(N)c(N(CCOC)C(=O)c2cccc(S(=O)(=O)N(C)c3ccccc3)c2)c(=O)[nH]c1=O	-1.94
O=C(NCCc1c[nH]c2ccccc12)C1CCN(Cc2ccc(Br)cc2)CC1	-5.88 (active)
O=S(=O)(NCCCc1ccccc1)c1ccc(Br)cc1	-0.26
C=CS(=O)c1sc(Cl)c(N2CCOCC2)c1[N+](=O)[O-] (centres undefined)	-4.54 (active)
c1ccc(-c2ccc(OCCN3CCOCC3)cc2)cc1	-0.1
CCOC(=O)c1c(C)oc2cc(Sc3ccccc3)c(O)c(O)c12	1.87

SMILES	B-score
CC1CCC2(CC1)NC(=O)N(CC(=O)c1ccc3c(c1)OCO3)C2=O (centres undefined)	0.27
COc1cc(OC)c2ccc(=O)oc2c1C(CCN1CCN(c2ccccc2)CC1)c1ccc2c(c1)OCO2 (centres undefined)	-0.17
N#Cc1cccc(Nc2c3c(nc4ccccc24)CCCC3)c1	-0.49
CC1C(=O)N2CCCc3cc(S(=O)(=O)NCc4ccc(F)cc4)cc1c32 (centres undefined)	-0.21
OC(CNCCc1ccc(Cl)cc1Cl)COc1ccccc1 (centres undefined)	-5.54 (active)
COc1ccc(CNC(=O)C(=O)N2CCC3(CC2)OCCN3S(=O)(=O)c2ccc(C)cc2)cc1	0.4
COc1cccc(CNC(=O)C(=O)NCCC2CCCCN2S(=O)(=O)c2ccc(C)cc2)c1 (centres undefined)	-0.02
CC(C)c1ccc(N2CCN(C(=O)c3ccccc3NC(=O)/C=C(\C(=O)O)c3ccccc3)CC2)cc1	-8.79 (active)
O=C(Nc1ncccc1O)c1ccc(S(=O)(=O)N2CCCC2)cc1	-0.16
CN(C)CCOC1c2ccccc2-c2ccccc21	0.04
COc1ccc(C(CNC(=O)c2cccc(S(=O)(=O)Nc3ccccc3Cl)c2)N2CCOCC2)cc1 (centres undefined)	0.72
CC(OC(=O)CCCc1c[nH]c2ccccc12)C(=O)Nc1ccc(S(N)(=O)=O)cc1 (centres undefined)	-0.01
COc1ccc2c(c1)CCNC2Cc1ccc(OC)c(O)c1 (centres undefined)	1.91
COc1cc(CNCc2cccs2)cc(Br)c1OC	-1.78
CC(C)(C)N(CC#CCC(O)(c1ccccc1)C1CCCC1)CCO (centres undefined)	-0.14
OC(CNCc1ccc2c(c1)OCO2)COc1ccccc1 (centres undefined)	0.51
CCC(C)NC(=O)c1ccc(N2CCC3(CC2)OCCO3)c([N+](=O)[O-])c1 (centres undefined)	0.4
Cc1ccc2nc(Nc3ccccc3O)nc(-c3ccccc3)c2c1	-0.47
Nc1ccccc1SCc1cc([N+](=O)[O-])cc2c1OCOC2	-4.96 (active)
CC(C)(C)NCCCOc1ccc(Cl)cc1C(C)(C)C	-3
COc1ccc(C)cc1S(=O)(=O)Nc1cc2c3c(c1)CCC(=O)N3CCC2	0.54
Cc1c(Cl)cccc1NC(=S)NCC(O)c1ccccc1 (centres undefined)	-4.47 (active)
O=C(NNC(=O)c1ccc(-c2ccccc2)cc1)Nc1ccccc1	-0.44
CCCCCC(=O)N1CCN(S(=O)(=O)c2ccc3c(c2)OCCCO3)CC1	-1.7

SMILES	B-score
COc1cccc(CN(C)CC(=O)Nc2ccccc2C(=O)Nc2ccccc2)c1	0.2
COc1ccc(S(=O)(=O)NCCc2c[nH]c3ccccc23)cc1OC	-1.99
Clc1ccc(-c2cc(-c3ccccn3)on2)c(Cl)c1	0.99
Cc1c(NC(=O)C(C)OC(=O)c2c3c(nc4ccccc24)CCC(C)C3)c(=O)n(-c2ccccc2)n1C (centres undefined)	0.01
COc1ccc(N2CCC(CNC(=S)Nc3c(C)cccc3C)C2)cc1 (centres undefined)	-6.34 (active)
CC12CN(Cc3ccccc3)CC(C)(CN(Cc3ccccc3)C1)C2=NO	-8.19 (active)
COc1ccc(CCNC(=S)N2CCN(S(=O)(=O)c3ccc(F)cc3)CC2)cc1	0.06
CN1c2ccc([N+](=O)[O-])cc2C(C)(C)C12C=Cc1cc(C(=O)O)ccc1O2 (centres undefined)	0.63
COc1cc(CNCc2ccc(OC)c3ccccc23)cc(OC)c1OC	-6.99 (active)
Nc1ccccc1/C=N\N=C/c1ccccc1N	-1.02
CSc1ncc(Sc2ccccc2)c(C(=O)O)n1	0.25
Cn1c(CCCOc2ccc(Cl)cc2Cl)n[nH]c1=S	1.02
COc1ccccc1OCC(O)CN1CCOCC1 (centres undefined)	1.4
CC1CC(=S)Nc2ccccc2N1Cc1ccccc1 (centres undefined)	-4.8 (active)
O=C(CCC1CCCCC1)Nc1cc(C(F)(F)F)ccc1N1CCOCC1	-0.88
CCN1CCN(CCNC(=O)c2ccc3c(c2)NC(=O)/C(=C\c2ccc(OC)c(OC)c2)S3)CC1	-0.6
Cc1ccc(-c2nn(-c3ccccc3)cc2/C=C2\SC(=S)N(CCCCCC(=O)O)C2=O)o1	-6 (active)
COCC(C)NCc1cc(Br)ccc1OC (centres undefined)	1.7
O=C(Nc1ccc(S(=O)(=O)N2CCCCC2)cc1)C1CCN(C(=O)c2ccc(F)cc2)CC1	-0.97
COc1cccc(CC2(CO)CCCN(CC3=Cc4cc(OC)ccc4OC3)C2)c1 (centres undefined)	0.68
Cc1ccn2c(=O)nc(SCC(=O)NCc3ccc4c(c3)OCO4)nc2c1	-1.61
O=C(CCl)NNc1nc(-c2ccccc2)c2cc(Cl)ccc2n1	0.44
O=C(NC1CCCCC1)c1ccc(-c2ccc(Cl)cc2)o1	1.25
O=C(Nc1cccc(-c2cccc(Cl)c2)c1)C1CCN(C2CCC2)CC1	-4.84 (active)

SMILES	B-score
O=C1[C@H]2[C@@H](c3ccc(Cl)cc3)N3C(=O)N(c4cccc(F)c4)C(=O)[C@@]3(Cc3ccccc3)[C@H]2C(=O)N1C1CCCCC1	1.66
CCCCCCCCCCCCN1[C@@H](CC(C)=O)c2cc(F)cc(F)c2S1(=O)=O	1.64
COc1ccc(C(=O)Nc2cccc(NC(=O)c3ccc(OC)cc3OC)n2)c(OC)c1	1.64
O=C(COc1coc(CN2CCN(c3ccccc3)CC2)cc1=O)Nc1ccccc1F	-0.62
COc1cccc(C(=O)NCCS(=O)(=O)NCC2CCCO2)c1 (centres undefined)	2.76
CC(Nc1nc(N2CCOCC2)nc2ccccc12)c1ccccc1 (centres undefined)	-0.41
Cc1cc(NC(=O)CCS(=O)(=O)c2ccc(F)cc2)no1	-0.47
CCCCOC(=O)Cn1c(=N)n(CCN(CC)CC)c2ccccc21	1.01
CCS(=O)(=O)c1cc([N+](=O)[O-])c(Sc2ccccc2N)s1	0.71
CCN(CC(=O)NCc1cccs1)C(=O)c1ccc(OC)c(S(=O)(=O)N2CCOCC2)c1	-0.52
COc1ccc(/C=N/NC(=O)c2cc(-c3cccc(C)c3)nc3ccccc23)cc1O	-0.5
O=C(NCC1CC1)c1onc(CSc2ccccc2)c1C(=O)NCC1CC1	-0.33
COc1ccccc1NS(=O)(=O)c1ccc(C)c(C(=O)NCC(c2ccco2)N(C)C)c1 (centres undefined)	-0.98
Cc1cccc(NC(=O)c2ccc(S(=O)(=O)N(C)CC3CCCO3)cc2)c1C (centres undefined)	1.86
Cc1nnc(SCC(=O)NCCOc2ccc(Cl)cc2)n1-c1ccccc1	-0.16
CCOc1ccc(S(=O)(=O)N2CCC(C(=O)OCc3ccc(OC)cc3)CC2)cc1	-1.22
Cc1ccc(S(=O)(=O)c2ccc(Oc3ccccc3)cc2)cc1	1.97
CCCC[C@@H]1CN=C(N)N1CCCC	0
Cc1ccc(-c2nc(CSCC(=O)NC3CCN(Cc4ccccc4)CC3)c(C)o2)cc1	-4.77 (active)
CC(OC(=O)C1CC(=O)N(Cc2ccccc2)C1)C(=O)Nc1ccccc1[N+](=O)[O-] (centres undefined)	-1.36
Cc1sc(NC(=O)C2=COCCO2)c(C#N)c1C	-0.98
CC(=O)Nc1ccc(Nc2c3ccccc3nc3ccccc23)cc1	0.07
